From PubChem BioAssay
MITF inh = blocks human microphthalmia-associated transcription factor. AlphaScreen MITF homodimerization, bead proximity signal. inhibition, % at 2.6 µM. 650,000 compounds, 0.91% hits. AID 1259374; in the data active = inhibition above about 50%;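 also: 0% = vehicle wells with protein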
Target sequence (O75030 whole entry, looked up): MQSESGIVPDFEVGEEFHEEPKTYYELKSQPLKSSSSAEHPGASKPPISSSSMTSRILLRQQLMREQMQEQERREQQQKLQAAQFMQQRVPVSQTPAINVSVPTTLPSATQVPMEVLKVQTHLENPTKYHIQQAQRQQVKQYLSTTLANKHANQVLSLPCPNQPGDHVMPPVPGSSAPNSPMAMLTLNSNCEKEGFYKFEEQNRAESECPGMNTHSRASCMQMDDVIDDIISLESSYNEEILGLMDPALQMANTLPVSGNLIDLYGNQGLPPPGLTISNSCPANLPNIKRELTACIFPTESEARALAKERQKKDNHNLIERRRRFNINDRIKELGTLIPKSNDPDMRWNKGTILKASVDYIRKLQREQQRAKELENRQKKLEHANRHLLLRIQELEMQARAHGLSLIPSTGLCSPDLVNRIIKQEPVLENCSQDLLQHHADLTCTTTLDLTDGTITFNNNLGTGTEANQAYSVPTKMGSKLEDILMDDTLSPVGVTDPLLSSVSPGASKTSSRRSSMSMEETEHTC
FBW7 activator = human FBW7 E3 ligase activation, primary screen | normalized activity (activation), % at 26.1 µM | AlphaScreen FBW7–phospho-cyclin E peptide binding, activator screen | Q969H0 | AID 1259310 | 650,000 compounds, 0.13% hits; in the data active = normalized activity above about 1.9%;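 also: purified mutant Fbw7 with reduced substrate affinity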
TEAD-YAP block = TEAD-YAP interaction inhibition. HEK-TIYL cells, TEAD-Gal4/YAP UAS-luciferase luminescence. 640,000 compounds, 1.4% hits. inhibition, % at 9.12 µM. AID 1259422; in the data active = inhibition above about 32%;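 also: 0% = median of test compound wells and 100% = reference inhibitor wells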
GPR151 ag = activates the human receptor GPR151; 650,000 compounds, 1% hits; PathHunter beta-arrestin GPR151 cells, luminescence; activation, % at 11.2 µM; Q8TDV0; AID 1508602; in the data active = activation above about 4.9%;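 also: 0% = median of compound wells and 100% = cells with positive control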
MITF inh conf = human MITF inhibition, confirmation | shares compounds with MITF inh | AlphaScreen MITF homodimerization, biotin/His-MITF beads | inhibition, % at 2.6 µM | 4,700 compounds, 16% hits | AID 1259372;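 active = inhibition above a cutoff derived from the DMSO control wells, cut at about 28% in these data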;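 also: 0% = MITF dimer wells with DMSO only; inhibitors lower the bead chemiluminescence by keeping MITF from dimerizing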
AS interf DR = optically interferes with AlphaScreen signal in dose response | 480 compounds, 6% hits | AlphaScreen optical interference counterscreen, cell-free | AID 1259373 | IC50, µM | shares compounds with MITF inh; call rule not given here
AlphaScreen intf2 = optically interferes with AlphaScreen signal; shares compounds with MITF inh; LysRS AlphaScreen counterscreen, signal interference, triplicate; inhibition, % at 2.6 µM; 4,700 compounds, 7.6% hits; AID 1259376;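 active = inhibition above a cutoff derived from the DMSO control wells, cut at about 30% in these data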
GPR151 confirm = confirmation of human GPR151 activators. shares compounds with GPR151 ag. GPR151 PathHunter beta-arrestin cells, luminescence, 90 min; % of EA-reagent control over plate median. activation, % at 11.2 µM. 6,700 tested, under 10 active. AID 1508609;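 active = mean percent activation across replicates above the confirmation screen cutoff of 4.91%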
GPR119 counter = GPR119 activation, counter-screen for GPR151 activators | shares compounds with GPR151 ag | GPR119 PathHunter beta-arrestin cells, luminescence, 90 min; 0 = compound-well median, 100 = enzyme-acceptor control | activation, % at 11.2 µM | 6,700 compounds, 0.3% hits;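 active = mean percent activation in the counterscreen above 29.09%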;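 also: counterscreen on off-target GPR119 to flag nonselective hits from the GPR151 activator screen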
Active calls of the source: *; nt = no result shown; ! = repeats disagree. The list is not random: actives were taken first. Their share in the collection is about 3.5%.

SMILES	MITF inh	FBW7 activator	TEAD-YAP block	GPR151 ag	GPR151 confirm	GPR119 counter	others
CSc1nc2ccccc2c(=O)n1-c1cccc(C)c1	21	0	-9	1	nt	nt
COc1ccc(C2(CN)CCCC2)cc1	0	0	1	0	nt	nt
CC(C)C(=O)Nc1ccc(S(=O)(=O)N2CC3CC(C2)c2cccc(=O)n2C3)cc1 (configuration not stated)	8	0	2	13*	0	9
C=CCOc1ccccc1/C=C/[N+](=O)[O-]	-5	0	-1	7.3*	0	6
CCc1ccc(CN2CCN(C(C)C)CC2)cc1	81*	0	-8	-2	nt	nt	MITF inh conf=29*;AS interf DR=>6.9;AlphaScreen intf2=-9
CCOc1cccc(CNC2CN3CCC2CC3)c1 (configuration not stated)	-6	0	4	6.9*	0	5
Cc1cc([N+](=O)[O-])c(N2CCN(C)CC2)cc1N	11	0	-8	0	nt	nt
CCOC(=O)C1C2NC(=S)N(c3ccccc3)C1(C)Oc1ccccc12 (configuration not stated)	24	0	-4	1	nt	nt
CC1=NCCc2c1[nH]c1cc(O)ccc21	-3	0	6	5.0*!	3	1
CN(C)[C@@H]1C(=O)C(C(N)=O)=C(O)[C@@]2(O)C(=O)C3=C(O)c4c(O)ccc(Cl)c4[C@@](C)(O)[C@H]3C[C@@H]12	-5	0	-13	-1	nt	nt
CCC(C)N1CCN(Cc2cccc(F)c2)CC1 (configuration not stated)	-1	0	4	0	nt	nt
O=C1NC(=S)N(c2ccc(Cl)cc2)C(=O)/C1=C/c1ccc2c(c1)OCO2	-10	0	0	-1	nt	nt
Cc1ccc2cc(C=C(C#N)C#N)c(=O)[nH]c2c1	0	0	2	0	nt	nt
O=C1CCC(N2C[C@H]3C[C@@H](C2)c2cccc(=O)n2C3)CCN1Cc1cccc(Cl)c1 (some centres not stated)	10	0	2	0	nt	nt
Cc1ccccc1NC(=O)C1C(C)(C)C1(C)C	0	0	6	9.3*	0	7
N#Cc1ccc(NC(=O)CN2c3cccc4cccc(c34)S2(=O)=O)cc1Cl	19	1	17	5.2*	1	-3
CC(=O)c1ccc(N2CCN(Cc3cc(F)ccc3F)CC2)cc1	61*	0	2	-1	nt	nt	MITF inh conf=0;AlphaScreen intf2=3
COc1cc(CN2CCN(C(=O)Cc3ccccc3)CC2)cc(OC)c1O	34	0	-1	1	nt	nt
CCCCCC(=O)N1c2ccc(C)cc2C2CN(C)CCC21 (configuration not stated)	4	0	9	-1	nt	nt
CC(C)N1CCN(Cc2ccc([N+](=O)[O-])cc2)CC1	67*	0	-6	0	nt	nt	MITF inh conf=5;AlphaScreen intf2=6
Cc1ccccc1CN1CCN(c2ccc([N+](=O)[O-])cc2)CC1	11	0	12	2	nt	nt
COc1cccc(N2CCN(Cc3ccc([N+](=O)[O-])cc3)CC2)c1	57*	0	9	-1	nt	nt	MITF inh conf=3;AlphaScreen intf2=3
Cc1ccc(CN2CCN(C(C)C)CC2)cc1	54*	0	7	0	nt	nt	MITF inh conf=-4;AlphaScreen intf2=-6
CSc1ccc(CN2CCN(Cc3ccc(F)cc3)CC2)cc1	78*	0	10	5.2*	0	-5	MITF inh conf=3;AlphaScreen intf2=0
CCSc1nc2ccccc2c(=O)n1-c1cccc(OC)c1	2	0	-5	0	nt	nt
SMILES	MITF inh	FBW7 activator	TEAD-YAP block	GPR151 ag	GPR151 confirm	GPR119 counter	others
CC(O)CNc1ccc([N+](=O)[O-])c2ncccc12 (configuration not stated)	-9	-1	-8	-2	nt	nt
CCCOc1ccc(C2C(C#N)=C(N)Oc3c2c(=O)oc2ccccc32)cc1OC (configuration not stated)	-6	0	-10	0	nt	nt
CC1(C)C(C(=O)Nc2cccc3ccccc23)C1(C)C	3	0	2	0	nt	nt
CCCCNC(=O)N1c2ccc(C)cc2C2CN(C)CCC21 (configuration not stated)	-2	0	5	5.9*	-1	6
CC(=O)Nc1ccc(S(=O)(=O)N2CC3CC(C2)c2cccc(=O)n2C3)cc1 (configuration not stated)	-10	0	-8	1	nt	nt
CN(C)[C@@H]1C(=O)C(C(N)=O)=C(O)[C@@]2(O)C(=O)C3=C(O)c4c(O)cccc4[C@@](C)(O)[C@H]3[C@H](O)[C@@H]12	64*	0	-2	7.4*!	0	0	MITF inh conf=62*;AS interf DR=4.4*!;AlphaScreen intf2=31*!
COc1cccc(N2C(=O)NC(=O)/C(=C/c3ccc(C)s3)C2=O)c1	13	0	-30	-1	nt	nt
O=[N+]([O-])/C=C/c1ccccc1OCc1ccc(F)cc1	13	1	-8	-1	nt	nt
OCC1OC(Oc2ccc(Br)cc2)C(O)C(O)C1O (configuration not stated)	-1	0	-5	0	nt	nt
CC(=O)c1ccc(N2CCN(Cc3ccc(F)cc3F)CC2)cc1	55*	0	-7	-1	nt	nt	MITF inh conf=2;AlphaScreen intf2=4
CCCN(CCC)[C@@H]1CCc2c(F)ccc(O)c2C1	11	0	6	8.5*!	-1	-7
CC1(c2ccc3ccccc3c2)NC(=O)N(CC(=O)Nc2ccc(C#N)c(Cl)c2)C1=O (configuration not stated)	9	0	1	0	nt	nt
Nc1ncnc2c1ccn2[C@@H]1O[C@H](CO)[C@@H](O)[C@H]1O	10	0	100*	7.1*	5.9*	4
NC(=O)OCCSc1nnc(-c2ccc3c(c2)OCO3)o1	15	0	-3	-2	nt	nt
Cc1c(N=Nc2c(O)[nH]c(=S)[nH]c2=O)c(=O)n(-c2ccccc2)n1C	92*	0	-9	15*	1	4	MITF inh conf=36*;AlphaScreen intf2=100*
COc1ccc(C(CN(C)C)C2(O)CCCCC2)cc1 (configuration not stated)	4	0	4	8.7*!	0	5
O=[N+]([O-])c1ccc(/C=C2\C(O)C3CCN2CC3)cc1 (configuration not stated)	-1	0	4	0	nt	nt
C=CCOC(=O)C1C2NC(=S)N(c3cccc(Cl)c3)C1(C)Oc1ccccc12 (configuration not stated)	-4	0	-7	10.0*	0	2
Cc1c(C(=O)c2ccc3ccccc3c2)c2cccc3c2n1[C@H](CN1CCOCC1)CO3	10	1	nt	5.4*	1	-9
N#CCC(=O)NN1Cc2ccccc2C1=N	-4	0	1	6.8*	0	8
